A short description of test [1]: qHTS RealTime-Glo MT Cell Viability Assay in HEK293 cells - 0 hour (AID 1224880). Also: top concentration of the series differs between compounds; nearly all actives have a fitted effect of over 45% in size. The procedure, abridged: (§1)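 Nonlytic bioluminescent viability monitoring. HEK293 at 600 cells/well with reagent; 5 h settle; compound transfer by pintool; plates held at 37 C and read at set time points.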
Background: Quantitative high-throughput screening tests each substance at several concentrations.

Test [2] in a line: A CellTox Green Cytotoxicity Assay to monitor cytotoxicity in HEK293 cells - 32 hour (AID 1224881). Also: nearly all actives have a fitted effect of over 40% in size. Put shortly: (§2)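 Cytotoxicity was tracked continuously in HEK293 cells by a DNA-binding dye excluded from viable cells. Compounds were transferred in DMSO 5 h after seeding; fluorescence was recorded at intervals up to 40 h.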
Test [3] can be described thus: A CellTox Green Cytotoxicity Assay to monitor cytotoxicity in HepG2 cells - 32 hour (AID 1224883). Also: nearly all actives have a fitted effect of over 50% in size. Also: potency is read from the fitted curve at half-maximal effect. Put shortly: (§3)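 Real-time, homogeneous cytotoxicity readout: dead-cell DNA staining by CellTox Green in HepG2 monolayers, fluorescence measured at timed intervals up to 40 h of continuous compound exposure.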
Test [4] can be described thus: A CellTox Green Cytotoxicity Assay to monitor cytotoxicity in HEK293 cells - 8 hour (AID 1224884). Also: nearly all actives have a fitted effect of over 35% in size. Put shortly: as §2
A short description of test [5]: qHTS RealTime-Glo MT Cell Viability Assay in HepG2 cells - 16 hour (AID 1224885). Also: nearly all actives have a fitted effect of over 50% in size. Put shortly: (§4)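 HepG2 cells (600/well) were dispensed with RealTime-Glo reagents, incubated 5 h at 37 °C, then treated with compounds in DMSO for up to 40 h. Nonlytic NanoLuc luminescence reflecting viable cells was read at each stated time point.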
Test [6] is described as follows: qHTS RealTime-Glo MT Cell Viability Assay in HEK293 cells - 24 hour (AID 1224886). Also: top concentration of the series differs between compounds; nearly all actives have a fitted effect of over 50% in size. The procedure, abridged: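 HEK293 cells seeded with NanoLuc/prosubstrate reagent, rested 5 h at 37 C, then dosed and kept at 37 C up to 40 h. Nonlytic real-time luminescence from viable cells read at 0, 8, 16, 24, 32 and 40 h.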
The nature of test [7]: qHTS RealTime-Glo MT Cell Viability Assay in HEK293 cells - 8 hour (AID 1224887). Also: top concentration of the series differs between compounds; nearly all actives have a fitted effect of over 50% in size. The procedure, abridged:
as §1

Test [8] in a line: A CellTox Green Cytotoxicity Assay to monitor cytotoxicity in HEK293 cells - 16 hour (AID 1224888). Also: nearly all actives have a fitted effect of over 35% in size. The procedure, abridged: as §2
Test [9] is described as follows: qHTS RealTime-Glo MT Cell Viability Assay in HepG2 cells - 0 hour (AID 1224889). Also: nearly all actives have a fitted effect of over 50% in size. The procedure, abridged:
as §4

Test [10] in a line: A CellTox Green Cytotoxicity Assay to monitor cytotoxicity in HepG2 cells - 8 hour (AID 1224890). Also: nearly all actives have a fitted effect of over 45% in size. The procedure, abridged: as §3
Test [11] can be described thus: qHTS assay to identify small molecule antagonists of the estrogen receptor alpha (ER-alpha) signaling pathway using the BG1 cell line in the presence of 0.1 nM 17-beta-estradiol - cell viability counter screen (AID 1259241). Also: nearly all actives have a fitted effect of over 40% in size. The procedure, abridged:
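VM7Luc4E2 cells (endogenous full-length ER-alpha, 4xERE-luciferase), cultured 5 days in charcoal-stripped serum, exposed to compounds with 0.1 nM 17beta-estradiol (final) for 22 hr at 37C. Viability read in same wells as live-cell protease fluorescence after 30 min.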

Test [12] in a line: qHTS assay to identify small molecule antagonists of the androgen receptor (AR) signaling pathway using the MDA cell line in the presence of 0.5 nM R1881 - cell viability counter screen (AID 1259242). Also: nearly all actives have a fitted effect of over 45% in size. The procedure, abridged:
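Cytotoxicity toward MDA-kb2 cells is measured by CellTiter-Fluor live-cell protease fluorescence after 16 hr compound exposure at 37C in the presence of 0.5 nM R1881 stimulator.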

The nature of test [13]: qHTS assay to identify small molecule phospholipidosis (PLD) inducers (AID 1259344; active = well fitted curve in the direction sought with a large enough effect; an effect the other way counts as inactive or inconclusive). Put shortly: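 Fluorescent phospholipid staining (LipidTOX Red) measured by automated microscopy in fixed HepG2 cells after 24 h treatment; nuclei counterstained with Hoechst 33342; amiodarone as reference inducer.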
Test [14] can be described thus: qHTS assay to identify small molecule HDAC inhibitors (AID 1259364). Also: top concentration of the series differs between compounds; nearly all actives have a fitted effect of over 45% in size. Put shortly: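 Homogeneous cell-based luminescent assay of endogenous class I/II HDAC activity; HCT-116 cells, 2 h compound exposure, 30 min HDAC-Glo development at RT.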
Test [15] is described as follows: qHTS assay to identify small molecule HDAC inhibitors - cell viability counter screen (AID 1259365). Put shortly:
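Wild-type HCT-116 cells, 1,500/well, cultured overnight, then compound-treated 2 h at 37 C. Viability measured as ATP luminescence with CellTiter-Glo after 30 min at room temperature.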

Test [16] in a line: qHTS assay to identify small molecule agonists of the sonic hedgehog signaling (Shh) pathway - cell viability counter screen (AID 1259366). Also: nearly all actives have a fitted effect of over 50% in size. Put shortly: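 NIH/3T3-derived Gli1-Luc reporter cells, 2,000 per well, received compound after 4 h and were treated about 23 h at 37C. Viability measured in the same wells by CellTiter-Fluor fluorescence after 1 h.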
Test [17] is described as follows: qHTS assay to identify small molecule antagonists of the sonic hedgehog signaling (Shh) pathway - cell viability counter screen (AID 1259367). Also: nearly all actives have a fitted effect of over 55% in size. Put shortly: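 Using CellTiter-Fluor, viability of Gli1-Luc reporter 3T3 cells is read by fluorescence in the wells used for the Shh luciferase assay. Treatment lasts 23 hr with conditioned medium, then reagent 1 hr at 37C.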

A short description of test [18]: A CellTox Green Cytotoxicity Assay to monitor cytotoxicity in HepG2 cells - 0 hour (AID 1224882). Also: nearly all actives have a fitted effect of over 35% in size. Put shortly:
as §3

Test [19] concerns the target Androgen receptor (Homo sapiens) (UniProt P10275). The test is described as follows: qHTS assay to identify small molecule antagonists of the androgen receptor (AR) signaling pathway using the MDA cell line in the presence of 0.5 nM R1881 (AID 1259243). Also: nearly all actives have a fitted effect of over 50% in size. Put shortly:
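Steps: seed MDA-kb2 cells, incubate 5 hr at 37C; pin-transfer compounds in DMSO; add R1881 to 0.5 nM final; incubate 16 hr; add ONE-Glo, wait 30 min at room temperature; read luminescence.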

The target in test [20] is Estrogen receptor (Homo sapiens) (UniProt P03372). The test is described as follows: qHTS assay to identify small molecule antagonists of the estrogen receptor alpha (ER-alpha) signaling pathway using the BG1 cell line in the presence of 0.1 nM 17-beta-estradiol (AID 1259244). Also: nearly all actives have a fitted effect of over 50% in size. Put shortly: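 After 5 days in hormone-depleted medium (charcoal-stripped serum, no phenol red), VM7Luc4E2 cells were seeded, incubated 24 h, then co-treated with compound and 0.1 nM (final) estradiol for 22 h before luminescence detection.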
Estrogen receptor (Homo sapiens), sequence (P03372 whole entry, looked up): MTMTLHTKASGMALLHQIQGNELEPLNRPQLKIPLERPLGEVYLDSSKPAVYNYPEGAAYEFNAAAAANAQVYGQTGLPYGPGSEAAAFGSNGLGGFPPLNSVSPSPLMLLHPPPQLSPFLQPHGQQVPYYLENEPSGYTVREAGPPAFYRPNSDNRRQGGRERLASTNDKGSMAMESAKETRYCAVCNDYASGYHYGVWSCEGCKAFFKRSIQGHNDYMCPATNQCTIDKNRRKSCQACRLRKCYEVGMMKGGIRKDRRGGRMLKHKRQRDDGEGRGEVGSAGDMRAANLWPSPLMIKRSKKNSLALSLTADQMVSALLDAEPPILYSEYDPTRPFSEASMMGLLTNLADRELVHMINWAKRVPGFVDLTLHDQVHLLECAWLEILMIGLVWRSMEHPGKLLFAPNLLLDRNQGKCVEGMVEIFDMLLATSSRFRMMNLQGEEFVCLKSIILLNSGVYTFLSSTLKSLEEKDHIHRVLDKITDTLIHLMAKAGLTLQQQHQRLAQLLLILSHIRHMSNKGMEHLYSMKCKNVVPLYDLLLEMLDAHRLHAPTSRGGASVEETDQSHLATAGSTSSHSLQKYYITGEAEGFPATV

Among the data in PubChem BioAssay (Tox21) are Potency values, retold here.

Values without a mark were called inactive. Records with an inconclusive call do not appear. Active and inactive are the calls of the source. Unless noted, calls follow the shape of the dose curve; as a rule, active = well fitted curve in the direction sought with a large enough effect in the repeat runs; inconclusive = weak or mixed curves; inactive = no such curve, though single readings can be large; an effect the other way counts as inactive or inconclusive.

Androgen receptor (Homo sapiens), sequence (P10275 whole entry, looked up): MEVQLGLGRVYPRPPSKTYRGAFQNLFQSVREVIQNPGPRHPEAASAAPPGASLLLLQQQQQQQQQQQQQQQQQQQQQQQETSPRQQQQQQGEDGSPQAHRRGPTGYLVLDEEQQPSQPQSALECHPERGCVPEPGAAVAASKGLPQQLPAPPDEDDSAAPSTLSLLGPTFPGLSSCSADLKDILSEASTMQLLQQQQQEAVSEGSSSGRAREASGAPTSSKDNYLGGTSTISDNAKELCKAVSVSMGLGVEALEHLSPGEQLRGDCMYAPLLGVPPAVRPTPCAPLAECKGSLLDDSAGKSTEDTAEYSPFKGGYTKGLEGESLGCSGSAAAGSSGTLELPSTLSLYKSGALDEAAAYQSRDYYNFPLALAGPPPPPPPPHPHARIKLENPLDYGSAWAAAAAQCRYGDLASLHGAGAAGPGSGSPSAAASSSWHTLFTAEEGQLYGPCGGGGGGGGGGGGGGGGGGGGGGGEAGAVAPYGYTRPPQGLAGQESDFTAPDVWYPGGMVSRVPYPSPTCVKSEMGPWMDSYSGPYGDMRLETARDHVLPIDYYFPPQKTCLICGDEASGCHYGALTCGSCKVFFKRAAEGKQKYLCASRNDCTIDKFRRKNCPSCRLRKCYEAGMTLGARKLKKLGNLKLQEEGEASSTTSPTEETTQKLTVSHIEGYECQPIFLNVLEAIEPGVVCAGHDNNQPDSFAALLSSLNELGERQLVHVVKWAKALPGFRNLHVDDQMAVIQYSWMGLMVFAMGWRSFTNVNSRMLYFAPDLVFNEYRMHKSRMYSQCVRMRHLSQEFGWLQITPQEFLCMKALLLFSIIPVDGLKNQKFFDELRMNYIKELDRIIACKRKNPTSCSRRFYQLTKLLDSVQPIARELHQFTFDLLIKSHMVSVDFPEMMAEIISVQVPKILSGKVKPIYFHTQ

On to `CCN(CC)C(=O)N1CCN(C)CC1`, for which the Potency entry in [1], in test [2], in [3], in [4], in [5] and in [6] was “inactive” each time. In addition, the Potency entry in test [7], in test [8], in test [9], in test [10], in test [11] and in test [12] was “inactive” throughout. In addition, the Potency entry in [13], in [14], in [15], in test [16] and in test [17] was “inactive” throughout.

`BrC(Br)C(Br)Br`: the Potency result in [1], in test [2], in [18], in test [4], in [5] and in test [8] was “inactive” in each case. For the same compound, the Potency result in [9], in test [10], in test [11], in test [12], in [19] and in [20] was “inactive” each time. The Potency result in test [14], in [15], in test [16] and in test [17] was “inactive” throughout.

On to `CC1CCCO1` (stereo unspecified), for which the Potency entry in test [1], in [2], in test [3], in test [4], in [5] and in test [6] was “inactive” each time. Also, the Potency entry in test [7], in [8], in test [9], in test [10], in test [11] and in [12] was “inactive” in each case. Besides, the Potency entry in test [15], in [16] and in test [17] was “inactive” each time.

For the compound `O=C(O)CCCc1c[nH]c2ccccc12`, the Potency result in [1], in test [2], in test [4], in [5], in test [6] and in test [7] was “inactive” each time. For the same compound, the Potency result in test [8], in [9], in test [10], in test [11], in test [12] and in test [14] was “inactive” each time. Moreover, the Potency entry in test [15], in test [16] and in test [17] was “inactive” in each case. Moreover, the Potency in test [3] was 15.5 µM (active).

Turning to `Nc1ccc(F)cc1`, the Potency entry in test [1], in test [2], in test [3], in [4], in test [5] and in [6] was “inactive” each time. Also, the Potency result in test [7], in test [9], in test [10], in [11], in [12] and in test [19] was “inactive” throughout. Further, the Potency entry in test [20], in [14], in test [15], in test [16] and in test [17] was “inactive” each time.

Consider `Cc1c[nH]c2ccccc12`, for which the Potency result in test [1], in test [2], in test [3], in [4], in [5] and in test [6] was “inactive” throughout. In addition, the Potency result in test [7], in [8], in test [9], in test [10], in test [11] and in test [12] was “inactive” throughout. For the same compound, the Potency result in test [13], in test [14], in test [15], in test [16] and in [17] was “inactive” throughout.

On to `CC(=O)Oc1cccc(O)c1`, for which the Potency result in test [1], in test [2], in test [3], in test [4], in [5] and in [6] was “inactive” in each case. The Potency entry in test [7], in [8], in [9], in test [10], in test [11] and in test [12] was “inactive” each time. Besides, the Potency result in [20], in test [13], in test [14], in test [15] and in test [16] was “inactive” in each case.

Turning to `CC[C@@H](CO)NCCN[C@@H](CC)CO`, the Potency entry in test [1], in test [2], in test [3], in test [4], in [5] and in test [6] was “inactive” each time. For the same compound, the Potency result in [8], in test [9], in test [10], in test [11], in [12] and in test [13] was “inactive” each time. Besides, the Potency entry in test [14], in [15], in test [16] and in test [17] was “inactive” each time.
